Among the data in ChEMBL document CHEMBL1961873, “Compounds: GSK PKIS; Assays: Nanosyn kinase panel” (2012) are inhibition values, retold here.

The inhibition is the drop in the measured response relative to a control, in per cent.

Assay [1] addresses T1, Ephrin type-B receptor 2 (Homo sapiens) (UniProt P29323).
T1 sequence (whole entry): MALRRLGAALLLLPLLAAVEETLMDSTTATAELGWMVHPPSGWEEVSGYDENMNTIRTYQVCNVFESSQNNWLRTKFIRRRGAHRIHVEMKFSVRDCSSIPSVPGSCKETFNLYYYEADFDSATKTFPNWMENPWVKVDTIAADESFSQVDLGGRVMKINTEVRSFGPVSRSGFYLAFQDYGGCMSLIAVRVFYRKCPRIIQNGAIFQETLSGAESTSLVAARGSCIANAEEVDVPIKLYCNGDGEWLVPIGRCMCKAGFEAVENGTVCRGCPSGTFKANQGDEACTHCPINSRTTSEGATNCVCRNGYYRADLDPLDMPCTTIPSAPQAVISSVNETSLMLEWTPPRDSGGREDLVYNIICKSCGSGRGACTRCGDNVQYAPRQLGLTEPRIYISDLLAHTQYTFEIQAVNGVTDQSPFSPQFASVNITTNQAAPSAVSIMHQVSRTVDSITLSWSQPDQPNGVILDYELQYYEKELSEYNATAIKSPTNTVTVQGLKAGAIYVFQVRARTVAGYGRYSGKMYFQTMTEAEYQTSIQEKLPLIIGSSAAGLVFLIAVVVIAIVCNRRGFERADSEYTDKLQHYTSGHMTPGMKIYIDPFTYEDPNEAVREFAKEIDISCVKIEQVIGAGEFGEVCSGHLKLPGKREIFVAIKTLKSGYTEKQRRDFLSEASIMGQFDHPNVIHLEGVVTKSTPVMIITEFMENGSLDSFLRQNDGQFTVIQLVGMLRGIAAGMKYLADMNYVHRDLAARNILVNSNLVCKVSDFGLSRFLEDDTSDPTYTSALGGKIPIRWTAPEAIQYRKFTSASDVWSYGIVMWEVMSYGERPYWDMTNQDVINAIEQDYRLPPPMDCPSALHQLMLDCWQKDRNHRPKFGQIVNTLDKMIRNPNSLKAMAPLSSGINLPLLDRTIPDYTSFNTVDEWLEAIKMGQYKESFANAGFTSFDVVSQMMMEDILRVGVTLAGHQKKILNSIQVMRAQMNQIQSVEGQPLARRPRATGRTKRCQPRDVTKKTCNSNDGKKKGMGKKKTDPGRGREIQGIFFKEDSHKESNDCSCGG
The following applies: at 1 µM.

In assay [2] the target is T2, Ephrin type-B receptor 3 (Homo sapiens) (UniProt P54753).
T2 sequence (whole entry): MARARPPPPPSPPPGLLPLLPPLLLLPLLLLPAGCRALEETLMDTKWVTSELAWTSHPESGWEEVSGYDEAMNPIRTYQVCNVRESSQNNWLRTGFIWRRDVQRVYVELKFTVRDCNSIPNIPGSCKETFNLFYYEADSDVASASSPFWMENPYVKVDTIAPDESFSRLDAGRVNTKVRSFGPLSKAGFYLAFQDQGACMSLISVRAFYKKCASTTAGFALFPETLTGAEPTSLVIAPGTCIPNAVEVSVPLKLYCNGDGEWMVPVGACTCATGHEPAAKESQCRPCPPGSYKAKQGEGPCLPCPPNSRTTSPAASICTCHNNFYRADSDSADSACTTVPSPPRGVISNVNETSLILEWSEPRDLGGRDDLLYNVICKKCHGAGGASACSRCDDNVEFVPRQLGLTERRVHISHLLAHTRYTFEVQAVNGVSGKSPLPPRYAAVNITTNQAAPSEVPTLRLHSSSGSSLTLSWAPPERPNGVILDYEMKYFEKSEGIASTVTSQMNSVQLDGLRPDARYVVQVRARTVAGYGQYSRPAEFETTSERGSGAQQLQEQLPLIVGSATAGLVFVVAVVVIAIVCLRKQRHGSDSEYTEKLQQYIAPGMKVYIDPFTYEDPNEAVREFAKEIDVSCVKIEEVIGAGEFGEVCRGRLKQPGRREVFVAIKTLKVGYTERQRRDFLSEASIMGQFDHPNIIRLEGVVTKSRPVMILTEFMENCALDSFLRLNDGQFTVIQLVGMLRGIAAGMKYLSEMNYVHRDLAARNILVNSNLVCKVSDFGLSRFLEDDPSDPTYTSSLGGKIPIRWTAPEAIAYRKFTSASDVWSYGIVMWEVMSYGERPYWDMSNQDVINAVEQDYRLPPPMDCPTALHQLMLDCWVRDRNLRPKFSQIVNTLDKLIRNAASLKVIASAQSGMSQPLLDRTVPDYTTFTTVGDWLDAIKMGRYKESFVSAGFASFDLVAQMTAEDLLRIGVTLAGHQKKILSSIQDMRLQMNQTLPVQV
To be noted: at 0.1 µM.

Assay [3] has as its target T2, Ephrin type-B receptor 3 (Homo sapiens). To be noted: at 1 µM.
Assay [4] concerns the target T3, Ephrin type-B receptor 4 (Homo sapiens) (UniProt P54760).
T3 sequence (whole entry): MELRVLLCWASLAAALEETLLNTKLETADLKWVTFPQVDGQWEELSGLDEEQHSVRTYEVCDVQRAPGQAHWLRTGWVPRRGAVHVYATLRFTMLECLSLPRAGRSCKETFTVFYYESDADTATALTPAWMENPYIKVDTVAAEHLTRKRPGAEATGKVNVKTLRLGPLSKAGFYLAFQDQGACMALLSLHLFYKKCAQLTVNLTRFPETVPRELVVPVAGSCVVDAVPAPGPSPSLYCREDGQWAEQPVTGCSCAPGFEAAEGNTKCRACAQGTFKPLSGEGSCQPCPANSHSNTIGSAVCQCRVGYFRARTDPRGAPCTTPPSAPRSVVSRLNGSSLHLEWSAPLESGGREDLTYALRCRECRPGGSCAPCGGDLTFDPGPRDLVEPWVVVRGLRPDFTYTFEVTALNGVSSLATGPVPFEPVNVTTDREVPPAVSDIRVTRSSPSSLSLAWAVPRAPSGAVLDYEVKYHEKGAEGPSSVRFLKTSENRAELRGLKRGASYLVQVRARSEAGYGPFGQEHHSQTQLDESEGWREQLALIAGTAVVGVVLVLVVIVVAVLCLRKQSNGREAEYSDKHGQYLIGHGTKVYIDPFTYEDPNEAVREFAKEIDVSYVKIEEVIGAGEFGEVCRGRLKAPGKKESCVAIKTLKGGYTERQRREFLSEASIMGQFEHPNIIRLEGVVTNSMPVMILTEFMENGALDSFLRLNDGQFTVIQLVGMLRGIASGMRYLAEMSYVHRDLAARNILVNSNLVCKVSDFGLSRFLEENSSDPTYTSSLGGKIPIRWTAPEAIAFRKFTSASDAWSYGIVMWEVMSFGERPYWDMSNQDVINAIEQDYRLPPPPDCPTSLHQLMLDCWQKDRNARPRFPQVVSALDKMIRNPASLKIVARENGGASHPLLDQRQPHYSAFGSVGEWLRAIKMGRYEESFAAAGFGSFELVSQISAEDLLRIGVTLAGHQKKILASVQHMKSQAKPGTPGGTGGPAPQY
To be noted: at 0.1 µM.

Assay [5] concerns the target T3, Ephrin type-B receptor 4 (Homo sapiens). To be noted: at 1 µM.
The target in assay [6] is Receptor tyrosine-protein kinase erbB-2 (Homo sapiens) (UniProt P04626). To be noted: at 0.1 µM.
Chain of Receptor tyrosine-protein kinase erbB-2 (Homo sapiens) (P04626 whole entry): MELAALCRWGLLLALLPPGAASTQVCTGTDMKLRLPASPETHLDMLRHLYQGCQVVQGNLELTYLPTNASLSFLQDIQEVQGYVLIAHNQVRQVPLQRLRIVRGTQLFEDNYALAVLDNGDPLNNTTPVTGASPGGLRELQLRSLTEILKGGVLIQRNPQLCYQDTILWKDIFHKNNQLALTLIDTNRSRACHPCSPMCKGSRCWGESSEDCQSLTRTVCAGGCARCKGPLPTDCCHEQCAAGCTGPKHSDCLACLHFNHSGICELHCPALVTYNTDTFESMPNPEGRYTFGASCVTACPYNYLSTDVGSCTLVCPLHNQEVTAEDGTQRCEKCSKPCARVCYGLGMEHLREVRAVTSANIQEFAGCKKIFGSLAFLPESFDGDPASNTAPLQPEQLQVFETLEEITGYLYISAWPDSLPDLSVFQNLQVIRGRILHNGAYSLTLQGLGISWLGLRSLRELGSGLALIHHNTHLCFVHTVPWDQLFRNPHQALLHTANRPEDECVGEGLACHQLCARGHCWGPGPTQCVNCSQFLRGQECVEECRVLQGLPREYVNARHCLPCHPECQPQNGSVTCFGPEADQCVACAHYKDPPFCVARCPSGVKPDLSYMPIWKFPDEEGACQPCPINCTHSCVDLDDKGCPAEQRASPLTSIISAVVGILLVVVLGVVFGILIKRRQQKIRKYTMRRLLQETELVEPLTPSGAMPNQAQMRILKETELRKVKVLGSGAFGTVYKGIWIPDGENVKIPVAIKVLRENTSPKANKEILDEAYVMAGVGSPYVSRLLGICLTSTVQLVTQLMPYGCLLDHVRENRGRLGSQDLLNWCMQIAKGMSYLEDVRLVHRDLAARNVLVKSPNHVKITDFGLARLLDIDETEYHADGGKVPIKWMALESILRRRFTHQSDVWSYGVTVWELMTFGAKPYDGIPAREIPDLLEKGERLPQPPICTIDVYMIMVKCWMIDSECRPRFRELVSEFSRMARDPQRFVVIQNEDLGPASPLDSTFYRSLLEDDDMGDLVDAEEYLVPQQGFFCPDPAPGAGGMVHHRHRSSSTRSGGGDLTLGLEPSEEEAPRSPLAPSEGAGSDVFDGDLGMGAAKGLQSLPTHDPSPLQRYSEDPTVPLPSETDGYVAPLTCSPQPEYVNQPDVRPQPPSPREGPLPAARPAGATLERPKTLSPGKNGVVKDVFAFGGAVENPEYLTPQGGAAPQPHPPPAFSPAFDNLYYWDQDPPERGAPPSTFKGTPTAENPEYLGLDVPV
The target is the same in assay [7]. To be noted: at 1 µM.
Assay [8] deals with Receptor tyrosine-protein kinase erbB-4 (Homo sapiens) (UniProt Q15303). The following applies: at 0.1 µM.
Chain of Receptor tyrosine-protein kinase erbB-4 (Homo sapiens) (Q15303 whole entry): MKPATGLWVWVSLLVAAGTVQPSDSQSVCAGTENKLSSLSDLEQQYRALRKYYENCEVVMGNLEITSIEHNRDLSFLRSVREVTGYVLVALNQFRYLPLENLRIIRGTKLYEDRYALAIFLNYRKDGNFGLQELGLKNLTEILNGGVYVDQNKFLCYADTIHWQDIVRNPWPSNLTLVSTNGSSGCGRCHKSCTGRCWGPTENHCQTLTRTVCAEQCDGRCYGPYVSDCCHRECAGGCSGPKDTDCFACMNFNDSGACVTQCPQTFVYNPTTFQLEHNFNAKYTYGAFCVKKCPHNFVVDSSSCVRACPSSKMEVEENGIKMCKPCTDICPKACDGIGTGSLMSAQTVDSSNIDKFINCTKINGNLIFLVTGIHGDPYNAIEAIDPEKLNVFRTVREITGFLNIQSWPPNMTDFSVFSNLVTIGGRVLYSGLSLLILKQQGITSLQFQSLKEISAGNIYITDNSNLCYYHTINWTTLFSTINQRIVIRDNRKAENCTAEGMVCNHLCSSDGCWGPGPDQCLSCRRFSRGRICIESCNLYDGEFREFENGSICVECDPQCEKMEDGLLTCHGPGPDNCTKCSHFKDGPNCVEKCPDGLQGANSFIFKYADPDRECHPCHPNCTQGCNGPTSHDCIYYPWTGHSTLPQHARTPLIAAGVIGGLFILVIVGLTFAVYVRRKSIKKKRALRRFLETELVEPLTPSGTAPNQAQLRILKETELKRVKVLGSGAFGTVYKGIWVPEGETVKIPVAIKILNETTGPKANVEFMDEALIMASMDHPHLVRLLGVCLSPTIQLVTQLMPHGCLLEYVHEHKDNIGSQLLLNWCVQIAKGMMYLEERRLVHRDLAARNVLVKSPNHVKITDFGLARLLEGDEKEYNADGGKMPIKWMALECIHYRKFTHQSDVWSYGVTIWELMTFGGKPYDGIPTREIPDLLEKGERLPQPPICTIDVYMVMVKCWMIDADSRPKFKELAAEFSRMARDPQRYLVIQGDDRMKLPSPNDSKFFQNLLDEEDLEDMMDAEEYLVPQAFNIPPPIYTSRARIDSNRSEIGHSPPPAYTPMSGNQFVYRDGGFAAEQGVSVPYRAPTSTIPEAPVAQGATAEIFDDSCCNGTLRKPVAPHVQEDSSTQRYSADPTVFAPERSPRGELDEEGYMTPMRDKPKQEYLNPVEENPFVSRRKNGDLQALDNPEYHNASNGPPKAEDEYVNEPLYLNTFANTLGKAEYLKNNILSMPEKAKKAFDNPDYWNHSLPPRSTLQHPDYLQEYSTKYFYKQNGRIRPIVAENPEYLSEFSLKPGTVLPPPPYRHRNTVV
Assay [9] shares this target. The following applies: at 1 µM.
Assay [10] has as its target Tyrosine-protein kinase Fer (Homo sapiens) (UniProt P16591). To be noted: at 0.1 µM.
For assay [11] the target is unchanged. The following applies: at 1 µM.
The target of assay [12] is Tyrosine-protein kinase Fes/Fps (Homo sapiens) (UniProt P07332). To be noted: at 0.1 µM.
Chain of Tyrosine-protein kinase Fes/Fps (Homo sapiens) (P07332 whole entry): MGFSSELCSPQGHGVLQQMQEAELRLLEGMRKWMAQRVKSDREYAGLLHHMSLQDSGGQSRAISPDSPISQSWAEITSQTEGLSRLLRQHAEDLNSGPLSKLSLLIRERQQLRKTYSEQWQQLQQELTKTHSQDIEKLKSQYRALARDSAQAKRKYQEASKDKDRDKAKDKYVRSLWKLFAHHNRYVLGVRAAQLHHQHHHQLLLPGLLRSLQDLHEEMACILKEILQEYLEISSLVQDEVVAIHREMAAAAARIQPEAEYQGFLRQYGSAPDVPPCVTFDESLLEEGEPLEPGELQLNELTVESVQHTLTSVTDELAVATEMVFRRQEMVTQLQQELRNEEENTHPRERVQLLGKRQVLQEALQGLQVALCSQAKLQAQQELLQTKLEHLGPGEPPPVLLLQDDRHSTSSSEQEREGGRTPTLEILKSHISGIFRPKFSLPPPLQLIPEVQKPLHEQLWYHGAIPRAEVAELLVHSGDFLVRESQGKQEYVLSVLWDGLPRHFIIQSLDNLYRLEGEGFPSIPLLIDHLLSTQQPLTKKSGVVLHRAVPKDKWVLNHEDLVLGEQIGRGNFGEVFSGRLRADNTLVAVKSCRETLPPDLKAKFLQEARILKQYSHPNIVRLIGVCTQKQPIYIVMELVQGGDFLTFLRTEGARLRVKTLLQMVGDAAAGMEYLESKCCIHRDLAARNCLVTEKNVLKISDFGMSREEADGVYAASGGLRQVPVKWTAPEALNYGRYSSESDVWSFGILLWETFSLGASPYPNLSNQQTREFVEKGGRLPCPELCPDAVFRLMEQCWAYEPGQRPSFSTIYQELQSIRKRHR
For assay [13] the target is unchanged. The following applies: at 1 µM.
The target in assay [14] is Fibroblast growth factor receptor 1 (Homo sapiens) (UniProt P11362). To be noted: at 0.1 µM.
For assay [15] the target is unchanged. The following applies: at 1 µM.
For assay [16], the target named is Fibroblast growth factor receptor 2 (Homo sapiens) (UniProt P21802). The following applies: at 0.1 µM.
Chain of Fibroblast growth factor receptor 2 (Homo sapiens) (P21802 22-821 limits assumed): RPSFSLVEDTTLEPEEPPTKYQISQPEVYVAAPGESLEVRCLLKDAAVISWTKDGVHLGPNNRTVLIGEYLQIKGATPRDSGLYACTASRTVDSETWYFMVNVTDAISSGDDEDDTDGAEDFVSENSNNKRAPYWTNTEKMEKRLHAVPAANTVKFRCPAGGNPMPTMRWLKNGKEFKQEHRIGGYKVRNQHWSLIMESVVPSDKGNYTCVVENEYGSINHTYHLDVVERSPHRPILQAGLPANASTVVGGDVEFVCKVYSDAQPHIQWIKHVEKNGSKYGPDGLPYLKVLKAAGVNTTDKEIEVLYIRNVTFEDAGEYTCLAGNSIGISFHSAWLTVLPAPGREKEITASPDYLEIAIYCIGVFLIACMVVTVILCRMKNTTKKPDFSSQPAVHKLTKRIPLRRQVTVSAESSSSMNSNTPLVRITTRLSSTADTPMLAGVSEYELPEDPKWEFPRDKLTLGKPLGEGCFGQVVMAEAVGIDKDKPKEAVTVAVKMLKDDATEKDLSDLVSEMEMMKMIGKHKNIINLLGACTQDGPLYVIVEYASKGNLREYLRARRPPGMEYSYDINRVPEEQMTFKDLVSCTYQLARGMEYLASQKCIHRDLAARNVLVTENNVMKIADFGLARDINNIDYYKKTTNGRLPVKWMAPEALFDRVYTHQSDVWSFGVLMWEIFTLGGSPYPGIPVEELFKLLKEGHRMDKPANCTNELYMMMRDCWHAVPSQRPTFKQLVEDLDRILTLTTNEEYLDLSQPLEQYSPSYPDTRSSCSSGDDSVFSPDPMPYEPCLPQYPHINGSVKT
Assay [17] has the same target. To be noted: at 1 µM.
Assay [18] deals with Fibroblast growth factor receptor 3 (Homo sapiens) (UniProt P22607). The following applies: at 0.1 µM.
Chain of Fibroblast growth factor receptor 3 (Homo sapiens) (P22607 23-806 limits assumed): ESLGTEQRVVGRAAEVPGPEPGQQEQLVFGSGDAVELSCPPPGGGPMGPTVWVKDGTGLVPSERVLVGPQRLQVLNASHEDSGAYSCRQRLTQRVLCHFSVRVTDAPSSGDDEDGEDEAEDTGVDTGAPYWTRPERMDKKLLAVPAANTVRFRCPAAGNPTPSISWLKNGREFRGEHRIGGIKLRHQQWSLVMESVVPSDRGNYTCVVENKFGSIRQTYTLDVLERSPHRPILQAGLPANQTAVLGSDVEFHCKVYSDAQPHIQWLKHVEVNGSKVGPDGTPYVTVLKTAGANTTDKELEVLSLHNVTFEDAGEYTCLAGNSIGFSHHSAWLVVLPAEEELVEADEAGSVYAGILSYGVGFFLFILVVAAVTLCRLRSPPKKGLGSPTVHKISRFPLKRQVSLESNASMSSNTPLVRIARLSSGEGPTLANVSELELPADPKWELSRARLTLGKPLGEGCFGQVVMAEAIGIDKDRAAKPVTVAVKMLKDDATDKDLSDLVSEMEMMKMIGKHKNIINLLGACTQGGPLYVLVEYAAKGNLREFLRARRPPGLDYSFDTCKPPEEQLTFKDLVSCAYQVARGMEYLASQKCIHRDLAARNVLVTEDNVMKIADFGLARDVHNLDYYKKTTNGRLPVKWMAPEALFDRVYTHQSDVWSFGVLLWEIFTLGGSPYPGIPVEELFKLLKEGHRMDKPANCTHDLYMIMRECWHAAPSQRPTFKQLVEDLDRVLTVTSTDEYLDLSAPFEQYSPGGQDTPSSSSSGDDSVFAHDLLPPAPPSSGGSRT
Assay [19] shares this target. The following applies: at 1 µM.
For assay [20], the target named is Fibroblast growth factor receptor 4 (Homo sapiens) (UniProt P22455). To be noted: at 0.1 µM.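 Further: values are mean percent inhibition of FGFR4.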

For `CN(C)CCOc1ccc(-c2cc(-c3ccc4c(c3)CCC4=NO)c(-c3ccncc3)o2)cc1`, the inhibition in assay [1] is 6.81%; in assay [2], -0.49%; in assay [3] it was 5.63%; in assay [4], 0.06%; in [5] it was 1.37%; in [6], 3.66%. Further, the inhibition in assay [7] was 5.12%; in assay [8] it was 1.69%; in assay [9] it was 13%; in assay [10], -1.17%; in [11], -0.96%; in [12] it was 0.22%. The inhibition in assay [13] was -1.71%; in assay [14], -4.37%; in assay [15], -0.28%; in assay [16] it was -2.17%; in assay [17] it was -0.7%; in [18], -1.69%. Also, the values for the inhibition in [19] and in assay [20] were -0.19% and 1.99%, respectively.
Take `Cc1ccc(C(=O)NC(C)C)cc1-c1ccc(C(=O)NCC2CC2)cc1`: the inhibition in assay [1] was 0.35%; in [2], -7.05%; in assay [3], -4.82%; in assay [4], -0.32%; in assay [5], -2.91%; in assay [6], -5.52%. Also, the inhibition in assay [7] was -4.79%; in assay [10], -1.9%; in [11], -1.61%; in assay [12] it was -2.77%; in assay [13], -3%; in assay [14] it was -5.37%. The inhibition in [15] is -2.8%; in assay [16] it was -4.22%; in assay [17], -3.57%; in assay [18], -4.95%; in assay [19], -3.57%; in assay [20], 1.18%.
For the compound `O=C(NCC1CC1)c1ccc(-c2cccc(C(=O)NC3CC3)c2)cc1`, the inhibition is 11.8% in assay [1]; 3.55% in assay [2]; 2.98% in [3]; 1.37% in assay [4]; 1.03% in assay [5]; -0.54% in [6]. Also, the inhibition in assay [7] was 1.1%; in assay [8] it was 16.7%; in assay [9] it was 6.05%; in [10], 0.26%; in assay [11], -1.83%; in assay [12], 1.39%. Further, the inhibition in assay [13] was determined as 1.59%; in assay [14], 2.86%; in assay [15], 8.03%; in assay [16], 3.33%; in assay [17], 10.1%; in assay [18], 4.92%. Moreover, the inhibition in assay [19] is 9.43%; in [20] it was -0.02%.
For the compound `COc1cc(Nc2ncc(-c3ccccc3)o2)cc(OC)c1OC`, the inhibition in [1] was 5.83%; in assay [2], -5.87%; in [3], -2.19%; in assay [4], 1.05%; in [5] it was 3.25%; in [6] it was 0.87%. The inhibition in assay [7] was -1.74%; in assay [8], -4.19%; in assay [9], -2.66%; in assay [10] it was -1.48%; in assay [11] it was 2.66%; in assay [12] it was 0.68%. The inhibition in [13] was -1.45%; in [14], -3.33%; in assay [15] it was 8.79%; in [16], 4.47%; in assay [17], 27%; in assay [18] it was 1.69%. Moreover, the inhibition was 16.6% in [19] and -0.19% in assay [20].
